Our source for the growth values is PubChem BioAssay (NCI).

The panel holds about 83,000 compounds, 20% with a hit somewhere; the sample as a whole holds those more often.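 Note: values are percent growth. 100 is the growth of untreated cells, values between 100 and 0 indicate rising inhibition; between -100 and 0 indicates cell death.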 The source made the active and inactive calls. The calls were made as follows: active = growth percent below 10; inactive = the rest.

This assay deals with HL-60(TB) leukemia. The experiment in a line: NCI-60 one-dose screen, 48 h (100 = growth as untreated, 0 = no growth, -100 = all killed). To be noted: 10 µM unless noted.
`COc1ccc(-c2ccc(=O)oc2C#Cc2cc(OC)c(OC)c(OC)c2)cc1O`: the growth was -45.7% (active).
For `c1ccc(Sc2ccccc2)cc1` the value was 85.8% (inactive); for `NC(CSC(c1ccccc1)(c1ccccc1)c1ccc2c(c1)OCO2)C(=O)O` (stereo not given), -26.2% (active).
For `CN1CCN(CCCNc2nccc(-c3c(-c4ccc(F)c(O)c4)nc4sccn34)n2)S1(=O)=O` the value was 78.3% (inactive); for `O=C(/C=C/c1ccc(Br)cc1)c1ccc(-n2cc(CN3CCN(c4cc5c(cc4F)c(=O)c(C(=O)O)cn5C4CC4)CC3)nn2)cc1`, 94.3% (inactive); for `C=C1C(=O)O[C@H]2[C@H]1CC/C(C=Nc1c(N)cc(C(F)(F)F)cc1C(F)(F)F)=C\CC[C@@]1(C)O[C@@H]21`, -24.9% (active).
For `Cc1c(Cl)cccc1NC(=O)c1sc2nc3c(cc2c1N)C(=O)CCC3` the value was -1.76% (active); for `CCOC(=O)N1C/C(=C/c2ccc(F)cc2)C(=O)/C(=C/c2ccc(F)cc2)C1`, 4.58% (active).
Consider `O=c1c2sc3ncc(Br)cc3c2ncn1-c1cccc(Cl)c1`, for which the growth is 84.5% (inactive).
The same measure for `S=C(NCc1ccccc1)NCc1ccccc1`: 84.7% (inactive).
The same measure for `COc1cc(C2=NN(C=O)C(c3cccc(Nc4ccnc5cc(Cl)ccc45)c3)C2)cc(OC)c1OC` (stereo not given): 75.4% (inactive); for `C/C(=N\NC(=S)N1CCCC1)c1ccccn1`: -13.4% (active); for `Clc1ccc(-c2nnc(Cn3ccnc3)o2)cc1`: 93.8% (inactive).
For `COc1cc(-c2cc(-c3ccc(Nc4ncnc5cc(Cl)ccc45)cc3)nc(N3CCN(C)CC3)n2)cc(OC)c1OC` the value was 76.4% (inactive).
As for `CN1CCN(CC(=O)Nc2cccc(-n3cc(-c4ccncc4)c(-c4ccc(Cl)c(O)c4)n3)c2)CC1`, the growth was 5.27% (active).
For `CCN1C(=O)N(CC)C2C1NN=c1s/c(=C3\C(=O)N(CC(C)(C)C)c4ccccc43)c(=O)n12` (stereo not given) the value was -26.1% (active); for `O=C1c2cccc3c(-c4ccc5c(c4)ncn5C4CCCCC4)ccc(c23)C(=O)N1CCO`, 103% (inactive).
For `CN(C)CCN1C(=O)c2ccc3c4c(ccc(c24)C1=O)C(=O)N(CCN=C=S)C3=O` the value was -51.1% (active); for `CN1CCN(Cc2ccc(NC(=O)c3cncc(C#Cc4cnc(N)c5ncccc45)c3)cc2C(F)(F)F)CC1`, 13% (inactive).
The same measure for `C/C(=N\Nc1ccc2ccccc2n1)c1ccccn1`: -39% (active).
In the case of `[2H]C([2H])([2H])Oc1ccc(F)cc1/C=C/C(=O)/C=C(O)/C=C/c1cc(F)ccc1OC([2H])([2H])[2H]`, the growth was 77.3% (inactive).
The same measure for `O=C(/C=C/c1ccc(C(F)(F)F)cc1)c1ccc(Nc2nc(NCCO)nc(NCCO)n2)cc1`: 88.5% (inactive); for `COc1cc(F)c(/C=C/c2cc(/C=C/c3cc(OC)c(OC)cc3F)on2)cc1OC`: 85.2% (inactive).
For `COc1ccccc1NC(=O)COc1ccc(/C=C2/Oc3cc4occc4c(OC)c3C2=O)cc1OC` the value was 87.5% (inactive).
In the case of `O=C(/C=C/c1cccc([N+](=O)[O-])c1)c1ccc(Nc2nc(Nc3ccc(F)cc3)nc(Nc3ccc(Cl)cc3)n2)cc1`, the growth was -42.1% (active).
The same measure for `COc1ccc(CNc2ccc3nc(CCC4CCCCC4)[nH]c3c2)cc1`: 54.8% (inactive); for `Nc1ccc(Br)cc1C(F)(F)F`: 90.2% (inactive).
`CC1Cc2ccccc2O1` (stereo not given): the growth was 102% (inactive).
Regarding `C/C(=C(/c1ccc(O)cc1)c1ccc(OCCN(C)C)cc1)c1ccccc1`, the growth is 76% (inactive).
The same measure for `O=C(Nc1nc(-c2ccccc2)cc(-c2ccc(Cl)cc2)n1)c1ccncc1`: 110% (inactive); for `O=C(O)c1ccc2c(c1)nc(Nc1cccc(Cl)c1)c1ccncc12`: -28.6% (active).
For `Cc1ccc(NC(=O)c2sc3nc(C)c(C(O)c4ccccc4)cc3c2N)cc1` (stereo not given) the value was -47.5% (active); for `Cc1ccsc1C(NC(=O)c1ccccc1)c1cc(Cl)c2cccnc2c1O` (stereo not given), 12.4% (inactive).
The same measure for `Cn1c(=O)c2c(c3ccccc31)OC(N)=C(C#N)C21C(=O)c2ccccc2C1=O`: 98.1% (inactive).
Take `COc1ccc(-c2ccccc2)cc1-c1c(Nc2cc(Cl)cc(Cl)c2O)c(=O)c1=O`: the growth is -29.8% (active).
For `O=C(O)c1cn(C2CC2)c2cc(N3CCN(Cc4cc(Cl)ccc4O)CC3)c(F)cc2c1=O` the value was 46.4% (inactive); for `N=c1c(S(=O)(=O)c2ccccc2)cc2c(=O)n3ccccc3nc2n1CC1CCCO1` (stereo not given), 109% (inactive); for `CC(C)(C)c1cc(C=Nc2cccc(C(F)(F)F)c2)c(O)c(C(C)(C)C)c1`, 90.1% (inactive).
For `COc1ccc(Cc2cnc(N)nc2N)cc1OC` the value was 95.2% (inactive).
The same measure for `CC1=C(SCCC(=O)OC(C[Se]C2=C(C)C(=O)c3ccccc3C2=O)C(=O)NCCCCCC(=O)OCc2ccccc2)C(=O)c2ccccc2C1=O` (stereo not given): -1.59% (active).
